Experimental findings from PubChem BioAssay (Tox21) are described below.

Assay [1] in a line: qHTS assay to identify small molecule antagonists of the retinoid acid receptor (RAR) signaling pathway - cell viability counter screen (AID 1159551). Further: nearly all actives have a fitted effect of over 35% in size. The method, boiled down: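 Cytotoxicity counter screen: ATP content quantified by CellTiter-Glo luminescence in C3RL4 cells treated 6 hr at 37 C with compound and retinol (1 uM final). Cells plated at 1,000/well and cultured overnight before dosing.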
On the technique in general: qHTS replaces the single test concentration by a dilution series.

Assay [2] in a line: qHTS assay to identify small molecule antagonists of the retinoic acid receptor (RAR) signaling pathway (AID 1159552; further: nearly all actives have a fitted effect of over 50% in size; further: potency means the concentration at half of the fitted maximal effect). The procedure, abridged: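 Retinol signaling pathway inhibitors screened in C3RL4 RARE-luciferase reporter cells seeded overnight at 37 C, then compounds added with 1 uM (final) retinol as pathway substrate. After 6 hr at 37 C, luciferase luminescence read after 30 min at room temperature.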

Assay [3] in a line: qHTS assay to identify small molecule agonists of the retinoic acid receptor (RAR) signaling pathway (AID 1159553). Further: potency means the concentration at half of the fitted maximal effect. The method, boiled down:
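Luminescence was measured 30 min after luciferase reagent addition at room temperature. Before that, C3RL4 reporter cells (1,000 per well, plated overnight) were treated with compound for 6 hr at 37 C and 5% CO2.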

Assay [4] is described as follows: qHTS assay to identify small molecule antagonists of the estrogen related receptor (ERR) signaling pathway from Tox21 library - cell viability counter screen (AID 1224834). Further: nearly all actives have a fitted effect of over 30% in size. Further: potency means the concentration at half of the fitted maximal effect. The procedure, abridged: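 CellTiter-Fluor fluorescence, read after 30 min at 37 C, measures viability of ERR cells. Cells plated at 2,000/well and incubated 6 h before pin-tool compound addition, then exposed 17.5 hours at 37 C.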

For assay [5], the target named is Luciferin 4-monooxygenase (Photinus pyralis) (UniProt P08659). The assay can be described thus: qHTS assay to identify small molecule inhibitors of firefly luciferase (AID 1224835). Further: nearly all actives have a fitted effect of over 25% in size. Further: potency means the concentration at half of the fitted maximal effect. The procedure, abridged: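 Inhibition of purified Photinus luciferase is measured by luminescence. Substrate levels (D-luciferin, ATP) sit at their KM values. Each compound is tested in a concentration series.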
Luciferin 4-monooxygenase (Photinus pyralis), sequence (P08659 whole entry, looked up): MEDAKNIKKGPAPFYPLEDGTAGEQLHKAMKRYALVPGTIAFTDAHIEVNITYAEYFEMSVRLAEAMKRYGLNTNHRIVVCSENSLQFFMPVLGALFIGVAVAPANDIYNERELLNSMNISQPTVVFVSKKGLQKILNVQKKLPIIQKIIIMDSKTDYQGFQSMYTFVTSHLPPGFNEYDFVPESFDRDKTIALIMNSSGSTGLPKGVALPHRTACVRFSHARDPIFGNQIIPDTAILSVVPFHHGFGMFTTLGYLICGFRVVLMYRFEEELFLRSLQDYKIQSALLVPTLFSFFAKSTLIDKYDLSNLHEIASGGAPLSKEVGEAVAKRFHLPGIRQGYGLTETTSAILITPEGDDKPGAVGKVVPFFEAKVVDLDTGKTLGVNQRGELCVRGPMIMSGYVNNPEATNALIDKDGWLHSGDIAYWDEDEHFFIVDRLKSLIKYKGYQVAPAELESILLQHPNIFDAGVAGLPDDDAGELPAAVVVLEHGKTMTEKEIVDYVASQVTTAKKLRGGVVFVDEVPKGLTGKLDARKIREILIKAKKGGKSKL

Assay [6] can be described thus: qHTS assay to identify small molecule agonists of the constitutive androstane receptor (CAR) signaling pathway - cell viability counter screen (AID 1224836). Further: series mostly up to about 92 µM; nearly all actives have a fitted effect of over 45% in size. The method, boiled down:
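HepG2 cells stably carrying hCAR and a CYP2B6-2.2kb reporter; 15-concentration compounds plus PK11195 (final 0.75 uM), 23 hr at 37 C/5% CO2. Viability read by CellTiter-Fluor fluorescence.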

The nature of assay [7]: qHTS assay to identify small molecule antagonists of the constitutive androstane receptor (CAR) signaling pathway - cell viability counter screen (AID 1224837). Further: nearly all actives have a fitted effect of over 45% in size. Further: potency means the concentration at half of the fitted maximal effect. The method, boiled down:
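Cytotoxicity counter-screen: CellTiter-Fluor fluorescence after 23 h compound exposure (15-point qHTS) in double-stable HepG2-CYP2B6-hCAR cells, with 50 nM CITCO added.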

Assay [8] is described as follows: qHTS assay to identify small molecule antagonists of the estrogen related receptor signaling pathway with the pleiotropic PPARgamma coactivator (PGC) from Tox21 10K library - cell viability counter screen (AID 1224840; active means well fitted cell-killing curve with a large enough effect in the repeat runs, not every such curve was filed as active; further: nearly all actives have a fitted effect of over 40% in size; further: potency means the concentration at half of the fitted maximal effect). The method, boiled down: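 Counter-screen for cytotoxicity: after 17.5 h compound exposure at 37 C, CellTiter-Fluor reagent added to PGC/ERR cells for 30 min and fluorescence read. Cells were seeded at 2,000 per well 6 h before dosing.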

Assay [9] in a line: qHTS assay to identify small molecule agonists of the estrogen related receptor signaling pathway with the pleiotropic PPARgamma coactivator (PGC) from Tox21 10K library (AID 1224842). Further: nearly all actives have a fitted effect of over 15% in size. Further: potency means the concentration at half of the fitted maximal effect. The procedure, abridged:
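Luminescence from One-Glo (30 min, room temperature) measured after PGC/ERR cells had 18 h at 37 C with pinned compound (23 nL in DMSO). Cells had been seeded at 2,000 per well and pre-incubated 6 h.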

For assay [10], the target named is Thyrotropin receptor (Homo sapiens) (UniProt P16473). The assay can be described thus: qHTS assay to identify small molecule agonists of the thyroid stimulating hormone receptor (TSHR) signaling pathway (AID 1224843; calls by dose curve; further: nearly all actives have a fitted effect of over 45% in size; further: potency means the concentration at half of the fitted maximal effect). The procedure, abridged: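 A cell-based cAMP HTRF format was run in TSHR-transfected HEK293 cells, 800 per well. Treatment: 30 min, room temperature. Detection: 1 h with labelled cAMP and anti-cAMP cryptate. Concentration-response over 15 points, three replicates.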
Thyrotropin receptor (Homo sapiens), sequence (P16473 whole entry, looked up): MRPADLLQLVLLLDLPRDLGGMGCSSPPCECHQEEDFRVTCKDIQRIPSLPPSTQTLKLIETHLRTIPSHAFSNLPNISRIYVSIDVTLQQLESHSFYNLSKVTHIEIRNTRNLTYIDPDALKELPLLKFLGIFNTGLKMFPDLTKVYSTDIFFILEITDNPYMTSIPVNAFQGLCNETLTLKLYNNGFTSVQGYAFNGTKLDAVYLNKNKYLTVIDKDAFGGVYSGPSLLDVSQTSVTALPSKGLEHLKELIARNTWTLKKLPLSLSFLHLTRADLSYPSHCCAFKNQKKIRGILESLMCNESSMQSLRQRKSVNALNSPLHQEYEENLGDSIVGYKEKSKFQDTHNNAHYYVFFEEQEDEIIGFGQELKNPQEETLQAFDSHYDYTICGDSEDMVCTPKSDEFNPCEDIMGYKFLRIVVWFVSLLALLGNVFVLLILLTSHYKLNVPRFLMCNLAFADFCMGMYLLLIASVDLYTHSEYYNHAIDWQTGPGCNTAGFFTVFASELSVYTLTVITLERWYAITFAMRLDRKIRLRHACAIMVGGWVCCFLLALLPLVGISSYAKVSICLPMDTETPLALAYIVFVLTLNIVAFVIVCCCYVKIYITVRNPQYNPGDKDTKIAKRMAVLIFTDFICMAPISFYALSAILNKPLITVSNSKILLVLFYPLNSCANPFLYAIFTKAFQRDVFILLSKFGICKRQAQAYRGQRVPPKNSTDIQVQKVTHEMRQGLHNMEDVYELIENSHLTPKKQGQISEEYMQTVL

Assay [11] is described as follows: qHTS assay to identify small molecule agonists of the hypoxia (HIF-1) signaling pathway - cell viability counter screen (AID 1224844; calls by dose curve; further: nearly all actives have a fitted effect of over 50% in size; further: potency means the concentration at half of the fitted maximal effect). The procedure, abridged: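 Cytotoxicity measured by CellTiter-Glo ATP luminescence in the wells also read for beta-lactamase signal. Cells were HRE-bla ME-180 (2,000/well, 0.5% dialyzed FBS), exposed to compounds for 17 h at 37C.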

Assay [12] deals with Nuclear receptor subfamily 1 group I member 3 (Homo sapiens) (UniProt Q14994). In words: qHTS assay to identify small molecule antagonists of the constitutive androstane receptor (CAR) signaling pathway (AID 1224838).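 Further: HepG2 cells stably expressing hCAR with CYP2B6 luciferase reporter stimulated by CITCO; nearly all actives have a fitted effect of over 40% in size.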 The procedure, abridged: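 Antagonism measured as luciferase signal (ONE-Glo, 30 min, room temperature) in CAR-stimulated cells: HepG2-CYP2B6-hCAR double-stable line exposed 24 hr at 37 C to compound in a 15-point series plus 50 nM CITCO.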
Nuclear receptor subfamily 1 group I member 3 (Homo sapiens), sequence (Q14994 whole entry, looked up): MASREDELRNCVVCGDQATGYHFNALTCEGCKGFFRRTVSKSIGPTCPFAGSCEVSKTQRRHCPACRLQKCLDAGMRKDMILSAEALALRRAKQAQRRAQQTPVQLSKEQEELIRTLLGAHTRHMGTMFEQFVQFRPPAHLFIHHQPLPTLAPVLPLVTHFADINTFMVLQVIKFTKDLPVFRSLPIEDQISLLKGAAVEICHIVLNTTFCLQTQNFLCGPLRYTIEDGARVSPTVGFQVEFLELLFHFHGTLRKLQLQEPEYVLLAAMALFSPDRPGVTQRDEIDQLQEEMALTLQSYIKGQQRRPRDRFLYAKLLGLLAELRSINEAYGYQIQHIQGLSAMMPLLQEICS

Assay [13] shares this target. The assay can be described thus: qHTS assay to identify small molecule agonists of the constitutive androstane receptor (CAR) signaling pathway (AID 1224839). Further: nearly all actives have a fitted effect of over 15% in size. Further: potency means the concentration at half of the fitted maximal effect. The procedure, abridged:
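HepG2 cells stably co-transfected with hCAR and a CYP2B6-2.2kb luciferase reporter; compounds at 15 concentrations with 0.75 uM PK11195 present. After 24 hr at 37 C, luciferase read by ONE-Glo luminescence.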

The nature of assay [14]: qHTS assay to identify small molecule antagonists of the estrogen related receptor signaling pathway with the pleiotropic PPARgamma coactivator (PGC) from Tox21 10K library (AID 1224841; call rule not given here; further: actives are mostly falling curves and most rising ones were filed inactive; nearly all actives have a fitted effect of over 50% in size; further: potency means the concentration at half of the fitted maximal effect). The method, boiled down:
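Luminescence (One-Glo, 30 min at room temperature) after 18 h compound treatment at 37 C of PGC/ERR reporter cells plated at 2,000 cells/well and settled 6 h beforehand.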

“And” between values parts separate entries of the source, which are not always exact repeats. Identical values can stand only once. Records with an inconclusive call do not appear. The source holds several records for some structures; these can differ, active in one and inactive in another. The source made the active and inactive calls. Unless noted, the call rests on the fitted dose curve; in most records, active means well fitted curve in the direction sought with a large enough effect in the repeat runs; inconclusive means weak or mixed curves; inactive means no such curve, though single readings can be large; an effect the other way counts as inactive or inconclusive.

Turning to `O=C(OCC(COC(=O)c1ccccc1)(COC(=O)c1ccccc1)COC(=O)c1ccccc1)c1ccccc1`, the Potency result in assay [1], in [2], in [3], in assay [4], in assay [5] and in [6] was “inactive” each time. Also, the Potency entry in [7], in [8], in assay [9], in assay [10] and in assay [11] was “inactive” in each case.
For the compound `Cc1oc(-c2ccccc2)nc1CCC(=O)c1ccc(CC2SC(=O)NC2=O)cc1` (configuration not stated), the Potency entry in assay [1], in [2], in [3], in assay [5], in [6] and in [7] was “inactive” in each case. Besides, the Potency entry in assay [12], in assay [13], in [8], in [14], in [10] and in assay [11] was “inactive” in each case.
For `CCc1oc2ccccc2c1C(=O)c1cc(Br)c(O)c(Br)c1`, the Potency result in assay [1], in [2], in [3], in assay [5], in assay [6] and in assay [7] was “inactive” throughout. In addition, the Potency entry in assay [12], in assay [13], in assay [8], in assay [10] and in assay [11] was “inactive” in each case.
For the compound `CC(C)OC(=O)c1cc2c(OCC(O)CNC(C)(C)C)cccc2[nH]1` (configuration not stated), the Potency entry in assay [1], in assay [2], in assay [3], in [4], in assay [5] and in assay [6] was “inactive” in each case. Further, the Potency result in assay [7], in [8] and in assay [11] was “inactive” in each case.
As for `CSc1cnc(C)cn1`, the Potency result in assay [1], in [2], in assay [3], in [4], in assay [5] and in assay [6] was “inactive” throughout. The Potency result in assay [7], in assay [8], in [10] and in assay [11] was “inactive” each time.
Consider `N#CC1(c2ccc(F)cc2)CCC(=O)CC1`, for which the Potency result in assay [1], in [2], in [3], in assay [5], in assay [6] and in assay [7] was “inactive” in each case. In addition, the Potency result in assay [12], in [13], in [8], in assay [14], in assay [9] and in assay [10] was “inactive” throughout. In addition, the Potency entry in assay [11] is “inactive”.
Consider `CCCCCCOC(=O)c1ccc(O)cc1`, for which the Potency result in assay [1], in [2], in assay [6], in [7], in [12] and in assay [8] was “inactive” each time. Besides, the Potency entry in [14], in assay [10] and in [11] was “inactive” in each case. In addition, the Potency in assay [3] is 4.33 µM (active) and 1.93 µM (active); in [5], 31.8 µM (active) and 28.3 µM (active); in assay [13] it was 27.3 µM (active) and 54.5 µM (active); in assay [9], 30.7 µM (active) and 9.69 µM (active).
For `CCOC(=O)O[C@]1(C(=O)OCCl)CC[C@H]2[C@@H]3CCC4=CC(=O)C=C[C@]4(C)[C@H]3[C@@H](O)C[C@@]21C`, the Potency entry in assay [1], in [2], in assay [3], in assay [5], in assay [6] and in assay [7] was “inactive” in each case. In addition, the Potency entry in assay [8] and in [10] was “inactive” each time.
Take `Oc1ccc(N=Nc2ccccc2)cc1`: the Potency result in assay [1], in assay [2], in assay [12] and in [11] was “inactive” in each case. In addition, the Potency in [3] is 2.47 µM (active); in [4], 49.2 µM (active); in [5], 9.06 µM (active); in assay [13], 27.7 µM (active); in [8] it was 27.7 µM (active); in assay [10] it was 49.2 µM (active).
`COc1cc(/C=C/C(=O)O[C@H]2CC[C@]34C[C@]35CC[C@]3(C)[C@@H]([C@H](C)CCC=C(C)C)CC[C@@]3(C)[C@@H]5CC[C@H]4C2(C)C)ccc1O`: the Potency result in assay [1], in assay [2], in [3], in assay [5], in [6] and in assay [7] was “inactive” throughout. Also, the Potency entry in assay [12], in assay [13], in [8], in assay [14], in assay [9] and in assay [11] was “inactive” each time.
Consider `O=C(Nc1cccc([N+](=O)[O-])c1)c1cc2ccccc2cc1O`, for which the Potency entry in assay [1], in assay [2], in assay [9], in assay [10] and in [11] was “inactive” each time. In addition, the Potency in assay [3] is 0.969 µM (active); in [4] it was 4.33 µM (active); in [5], 1.59 µM (active); in [7] it was 9.69 µM (active); in assay [13], 2.43 µM (active); in assay [8], 3.86 µM (active).
For the compound `CC(C)(C)C(=O)OCOC(=O)C1N2C(=O)CC2S(=O)(=O)C1(C)C` (configuration not stated), the Potency result in assay [1], in [2], in [3], in assay [4], in assay [5] and in [6] was “inactive” each time. The Potency result in [7], in assay [8], in [10] and in [11] was “inactive” each time.
`COc1c(C)c2c(c(O)c1C/C=C(\C)CCC(=O)O)C(=O)OC2`: the Potency entry in assay [1], in assay [2], in assay [3], in assay [5], in assay [6] and in [7] was “inactive” in each case. Further, the Potency result in [8] was “inactive”. In addition, the Potency is 2.66 µM (active) in [14] and 151 nM (active) in [11].
In the case of `CCCCN1CCCC[C@H]1C(=O)Nc1c(C)cccc1C`, the Potency result in [1], in [2], in assay [3], in [4], in assay [5] and in assay [6] was “inactive” throughout. The Potency entry in assay [7], in [8], in assay [10] and in assay [11] was “inactive” in each case.
With `O=C(N/N=C/c1ccccc1O)c1ccncc1`, the Potency entry in assay [1], in assay [2], in assay [6], in [7], in assay [12] and in [13] was “inactive” each time. The Potency entry in assay [8], in [9] and in assay [10] was “inactive” each time. The Potency is 29.8 µM (active) in assay [3] and 27.5 µM (active) in assay [5].
With `COc1ccc(-c2ccc3cc(C(=O)O)ccc3c2)cc1C12CC3CC(CC(C3)C1)C2`, the Potency entry in [1], in assay [2], in assay [5], in assay [6], in assay [7] and in assay [13] was “inactive” each time. Besides, the Potency entry in [8] and in assay [10] was “inactive” each time. The Potency was 0.0298 µM (active) in [3] and 13400 nM (active) in assay [11].
Turning to `CCCCC(CC)COP(=O)(O)OCC(CC)CCCC` (configuration not stated), the Potency entry in [1], in assay [3], in assay [6], in assay [7], in assay [12] and in assay [13] was “inactive” each time. Also, the Potency entry in assay [8] and in assay [9] was “inactive” in each case. Besides, the Potency result in assay [2] is “inactive and 48.6 µM (active)”; in assay [4], 48.6 µM (active); in assay [14], 27.4 µM (active) and 21.7 µM (active); in assay [11], 17.4 µM (active) and 5.49 µM (active).
